Source: PubChem BioAssay AID1159580 (chemical genetic matrix, 2015)
About 2,000 (36%) of roughly 5,500 compounds were called active. About 18% were inconclusive and are not listed. Rule as the data show it: active = normalized growth mostly below about 0.91 (no sharp cut-off); inconclusive = no clear call, values can overlap the other calls; inactive = mostly above about 0.92. This is one part of the list.

Test: chemical genetic growth profiling, strain panel (AID 1159580);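 also: tested at 20 µM; growth read once vehicle control cultures reached saturation at 30 °C; 1 = growth at the plate median or of vehicle wells; lower values mean less growth of the strain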
Details: growth OD

Measured: normalized growth

CC(=O)OCC(=O)[C@@]1(O)[C@H](OC(C)=O)CC2C3CCC4=CC(=O)C=C[C@]4(C)[C@@]3(F)[C@@H](O)C[C@@]21C (some centres not stated)
inactive: S. cerevisiae deletion strains, locus YJR066W, strain TOR1, hits give low values 0.935 | S. cerevisiae deletion strains, locus YKL009W, strain mrt4, hits give low values 0.993 | S. cerevisiae deletion strains, locus YKL068W, hits give low values 0.994 | S. cerevisiae deletion strains, locus YKL085W, strain MDH1 (second series), hits give low values 1 | S. cerevisiae deletion strains, locus YKL085W, strain MDH1, hits give low values 1 | S. cerevisiae deletion strains, locus YKL160W, strain elf1, hits give low values 1.02 | S. cerevisiae deletion strains, locus YKL190W, strain CNB1, hits give low values 0.996 | S. cerevisiae deletion strains, locus YKR001C, strain vps1, hits give low values 0.999 | S. cerevisiae deletion strains, locus YKR026C, strain gcn3, hits give low values 0.993 | S. cerevisiae deletion strains, locus YKR091W, strain srl3, hits give low values 0.986 | S. cerevisiae deletion strains, locus YLL001W, strain dnm1, hits give low values 1.03 | S. cerevisiae deletion strains, locus YLL026W, hits give low values 1 | S. cerevisiae deletion strains, locus YLL041C, strain sdh2, hits give low values 0.985 | S. cerevisiae deletion strains, locus YLR027C, strain aat2, hits give low values 1.01 | S. cerevisiae deletion strains, locus YLR039C, strain RIC1, hits give low values 0.995 | S. cerevisiae deletion strains, locus YLR058C, strain SHM2, hits give low values 0.98 | S. cerevisiae deletion strains, locus YLR102C, strain apc9, hits give low values 0.999 | S. cerevisiae deletion strains, locus YLR113W, strain HOG1, hits give low values 0.98 | S. cerevisiae deletion strains, locus YLR221C, strain rsa3, hits give low values 0.956 | S. cerevisiae deletion strains, locus YLR258W, strain gsy2, hits give low values 0.982 | S. cerevisiae deletion strains, locus YLR262C, strain YPT6 (second series), hits give low values 1.01 | S. cerevisiae deletion strains, locus YLR262C, strain YPT6, hits give low values 0.974 | S. cerevisiae deletion strains, locus YLR268W, strain sec22, hits give low values 1.06 | S. cerevisiae deletion strains, locus YLR320W, strain mms22, hits give low values 0.97 | S. cerevisiae deletion strains, locus YLR330W, strain CHS5, hits give low values 0.993 | S. cerevisiae deletion strains, locus YLR342W, strain FKS1 (second series), hits give low values 1.01 | S. cerevisiae deletion strains, locus YLR342W, strain FKS1, hits give low values 1.02 | S. cerevisiae deletion strains, locus YLR357W, strain rsc2, hits give low values 0.974 | S. cerevisiae deletion strains, locus YLR370C, strain arc18, hits give low values 0.99 | S. cerevisiae deletion strains, locus YLR371W, strain rom2, hits give low values 0.983 | S. cerevisiae deletion strains, locus YLR384C, strain iki3, hits give low values 0.996 | S. cerevisiae deletion strains, locus YLR418C, strain cdc73, hits give low values 1 | S. cerevisiae deletion strains, locus YML016C, strain PPZ1, hits give low values 0.996 | S. cerevisiae deletion strains, locus YML032C, strain rad52, hits give low values 1.01 | S. cerevisiae deletion strains, locus YML120C, strain ndi1, hits give low values 1 | S. cerevisiae deletion strains, locus YML124C, strain tub3, hits give low values 0.991 | S. cerevisiae deletion strains, locus YMR058W, strain fet3, hits give low values 0.991 | S. cerevisiae deletion strains, locus YMR078C, strain ctf18, hits give low values 0.987 | S. cerevisiae deletion strains, locus YMR125W, strain sto1, hits give low values 0.983 | S. cerevisiae deletion strains, locus YMR129W, hits give low values 0.967 | S. cerevisiae deletion strains, locus YMR205C, strain PFK2, hits give low values 1.02 | S. cerevisiae deletion strains, locus YMR223W, strain ubp8, hits give low values 0.98 | S. cerevisiae deletion strains, locus YMR231W, strain pep5, hits give low values 1 | S. cerevisiae deletion strains, locus YMR263W, strain SAP30, hits give low values 0.991 | S. cerevisiae deletion strains, locus YMR307W, strain GAS1, hits give low values 1 | S. cerevisiae deletion strains, locus YNL067W, strain RPL9B, hits give low values 0.998 | S. cerevisiae deletion strains, locus YNL071W, strain lat1, hits give low values 0.974 | S. cerevisiae deletion strains, locus YNL183C, strain NPR1, hits give low values 0.949 | S. cerevisiae deletion strains, locus YNL209W, strain ssb2, hits give low values 0.986 | S. cerevisiae deletion strains, locus YNL233W, strain BNI4, hits give low values 0.986 | S. cerevisiae deletion strains, locus YNL248C, strain rpa49, hits give low values 0.937 | S. cerevisiae deletion strains, locus YNL250W, strain rad50, hits give low values 0.985 | S. cerevisiae deletion strains, locus YNL271C, strain bni1, hits give low values 0.997 | S. cerevisiae deletion strains, locus YNL298W, strain CLA4, hits give low values 1 | S. cerevisiae deletion strains, locus YNL307C, strain MCK1, hits give low values 0.998 | S. cerevisiae deletion strains, locus YNL322C, strain KRE1 (second series), hits give low values 0.998 | S. cerevisiae deletion strains, locus YNR049C, strain mso1, hits give low values 0.979 | S. cerevisiae deletion strains, locus YNR052C, strain pop2, hits give low values 1 | S. cerevisiae deletion strains, locus YOL006C, strain TOP1, hits give low values 0.959 | S. cerevisiae deletion strains, locus YOL012C, strain htz1 1.14 | S. cerevisiae deletion strains, locus YOL147C, strain pex11, hits give low values 0.994 | S. cerevisiae deletion strains, locus YOR001W, strain rrp6, hits give low values 1 | S. cerevisiae deletion strains, locus YOR061W, strain CKA2, hits give low values 0.963 | S. cerevisiae deletion strains, locus YOR069W, strain VPS5, hits give low values 0.993 | S. cerevisiae deletion strains, locus YOR070C, strain gyp1, hits give low values 0.989 | S. cerevisiae deletion strains, locus YOR080W, strain dia2, hits give low values 0.997 | S. cerevisiae deletion strains, locus YOR083W, strain WHI5, hits give low values 1.01 | S. cerevisiae deletion strains, locus YOR106W, strain vam3, hits give low values 1.02 | S. cerevisiae deletion strains, locus YOR136W, strain idh2, hits give low values 0.981 | S. cerevisiae deletion strains, locus YOR144C, strain elg1, hits give low values 0.998 | S. cerevisiae deletion strains, locus YOR184W, strain ser1, hits give low values 0.986 | S. cerevisiae deletion strains, locus YOR231W, strain MKK1, hits give low values 0.982 | S. cerevisiae deletion strains, locus YOR265W, strain rbl2, hits give low values 0.982 | S. cerevisiae deletion strains, locus YOR270C, strain vph1, hits give low values 0.973 | S. cerevisiae deletion strains, locus YOR290C, strain snf2, hits give low values 0.952 | S. cerevisiae deletion strains, locus YOR316C, strain cot1, hits give low values 0.993 | S. cerevisiae deletion strains, locus YPL051W, strain arl3, hits give low values 1.01 | S. cerevisiae deletion strains, locus YPL078C, strain atp4, hits give low values 1.02 | S. cerevisiae deletion strains, locus YPL106C, strain sse1, hits give low values 0.982 | S. cerevisiae deletion strains, locus YPL240C, strain hsp82, hits give low values 1 | S. cerevisiae deletion strains, locus YPL256C, strain CLN2, hits give low values 0.969 | S. cerevisiae deletion strains, locus YPR119W, strain clb2, hits give low values 0.998 | S. cerevisiae deletion strains, locus YPR141C, strain kar3, hits give low values 0.982 | S. cerevisiae deletion strains, locus YPR163C, strain tif3, hits give low values 0.985 | S. cerevisiae deletion strains, locus YPR167C, strain met16, hits give low values 0.992 | S. cerevisiae deletion strains, strain wtn01, hits give low values 1 | S. cerevisiae strains, strain wild type, hits give low values 0.983
